From PubChem
An excerpt weighted towards active compounds, which were near 2.2% of everything screened.
IDH1 R132H inh: qHTS for Inhibitors of mutant isocitrate dehydrogenase 1 (IDH1): qHTS; Isocitrate dehydrogenase [NADP] cytoplasmic (Homo sapiens), O75874; IDH1-R132H enzyme, NADPH consumption, diaphorase/resazurin fluorescence; Potency, µM (titrated, usually from 76.6 µM), inactives show top-dose activity change, negative = inhibition, usual class: inhibitors; AID 602179, 2012; 0.093% of 390,000 active; further: potency means the concentration at half of the fitted maximal effect; on the % scale 0 is the no-effect control and ±100 the full control effect; nearly all actives have a fitted effect of over 65% in size
Target sequence (O75874 whole entry R132H, stated change not applied): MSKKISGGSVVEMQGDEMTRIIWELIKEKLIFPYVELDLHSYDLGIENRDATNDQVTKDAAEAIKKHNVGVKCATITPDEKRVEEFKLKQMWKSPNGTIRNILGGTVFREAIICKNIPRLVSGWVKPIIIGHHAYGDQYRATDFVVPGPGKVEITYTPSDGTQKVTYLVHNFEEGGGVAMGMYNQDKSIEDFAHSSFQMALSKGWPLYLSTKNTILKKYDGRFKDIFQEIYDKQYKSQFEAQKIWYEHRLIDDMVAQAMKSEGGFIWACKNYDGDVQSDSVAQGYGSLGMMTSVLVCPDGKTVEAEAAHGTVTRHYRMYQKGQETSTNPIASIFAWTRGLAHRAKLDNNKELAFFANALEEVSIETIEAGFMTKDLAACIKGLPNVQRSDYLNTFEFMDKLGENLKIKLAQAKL
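IDH1-R132H (0.5 ug/mL) preincubated 30 min with compound, then NADPH (0.016 mM) and alpha-KG (2 mM) added; 80 min at RT, pH 7.5. Remaining NADPH coupled via diaphorase/resazurin to fluorescence (540/590 nm); concentration-response curves normalized to no-enzyme control.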
ATXN2 expr inh: Primary qHTS for Inhibitors of ATXN expression | HEK-293 ATXN2-luciferase reporter, luminescence, 24 h | 0.72% of 360,000 active | Potency, µM (series often up to 57 µM), inactives show at the highest dose activity change, negative = inhibition, actives largely listed as inhibitors | AID 1745845, 2022; further: potency means the concentration at half of the fitted maximal effect; on the % scale 0 is the no-effect control and ±100 the full control effect; nearly all actives have a fitted effect of over 55% in size
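qHTS (up to 57 uM final) was run with 24 h compound exposure of reporter cells at 37 °C. Each well was multiplexed: SteadyGlo luminescence measured ATXN2-luciferase expression after a fluorogenic Gly-Phe-AFC viability readout (25 uM final).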
LDHA block: qHTS assay for inhibitors of human lactate dehydrogenase; purified LDHA, NADH/diaphorase-resazurin fluorescence; stronger effect = lower value; activity change, % (values are at about 110 or 230 µM); 0.15% of 480,000 active; AID 1347041, 2019; in the data active means activity change below about -30%; inconclusive means mostly about -25% to -30%;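 further: plate controls were DMSO wells for no effect and wells without enzyme for full effect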
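Human LDH5 (2 nM) was incubated with 0.06 mM NADH and 0.2 mM pyruvate for 5 min at room temperature in Tris pH 7.4. Remaining NADH was coupled through diaphorase/resazurin, and resorufin fluorescence was read at 0 and 20 min.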
ATXN viability: Viability Counterscreen for Primary qHTS for Inhibitors of ATXN expression | S2 cells (HEK-293 line with an ATXN2-luciferase reporter) viability, CellTiter-Fluor protease fluorescence, 24 h | Potency, µM (doses to about 56.7 µM), usual class: cytotoxic | 0.49% of 400,000 active | AID 651635, 2014; further: potency means the concentration at half of the fitted maximal effect; nearly all actives have a fitted effect of over 40% in size
TGFb SMAD3 inh: qHTS for Inhibitors of TGF-b | 1.2% of 410,000 active | HepG2 CAGA-GFP TGF-b/SMAD3 reporter, GFP fluorescence, 18 h; TGF-beta stimulated, 500 pg/mL final | Potency, µM (doses to about 46.1 µM), inactives show at the highest dose activity, negative = inhibition, most hits filed as inhibitors; further: potency means the concentration at half of the fitted maximal effect; on the % scale 0 is the no-effect control and ±100 the full control effect; nearly all actives have a fitted effect of over 65% in size
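Smad-responsive CAGA-GFP expression was quantified in HEPG2 cells exposed to compounds and 500 pg/mL final TGF-beta for 18 h at 37 degrees C; unstimulated wells defined full inhibition.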
HepG2 viability: qHTS for Inhibitors of TGF-b: Cytotox Counterscreen; 0.76% of 410,000 active; HepG2 CAGA-GFP viability, ATP luminescence, 18 h; Potency, µM (highest dose often 46.1 µM), inactives show at the top dose activity change, negative = cytotoxicity, hits mostly cytotoxic; further: potency means the concentration at half of the fitted maximal effect
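HepG2 CAGA-GFP cells (1000/well, DMEM with 1% FBS) received compound, then TGF-beta at 500 pg/mL final, and were incubated 18 hours at 37 degrees C. Viability was read by CellTiter-Glo luminescence. Media-only wells were set as complete cell-killing and DMSO as no toxicity.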
* marks the source's active call; other numbers are inactive results; i = inactive; u = inconclusive; x = not tested or not shown; ! = a repeat was not active. Unless noted, the call rests on the fitted dose curve; in most records, active means well fitted curve in the direction sought with a large enough effect; inconclusive means small, poorly fitted or top-dose-only effect, or another doubt; inactive means no such curve, though single readings can be large; an effect the other way counts as inactive or inconclusive.

SMILES	IDH1 R132H inh	ATXN2 expr inh	LDHA block	ATXN viability	TGFb SMAD3 inh	HepG2 viability
CCCCCCCCCCCCCCCCn1cc[n+](CC(C)=O)c1	-1.0%	u	2.9	29.9µM*	20µM*	-103.9%
CCOC(=O)c1ccc(-c2c(-c3cc(OC)c(OC)c(OC)c3)noc2C)cc1F	4.6%	-12.8%	-0.4	u	11.2µM*	0.8%
CCN(CC(=O)NC(C)C)Cc1nc2c(Br)cc(Br)cc2c(=O)[nH]1	1.9%	x	0.3	i	u	-35.0%
COc1ccc(OCCn2cc(C=O)c3ccccc32)cc1	5.5%	-24.7%	-4.1	i	7.94µM*	-49.9%
CN(C)CCCn1c(SCC(=O)N2c3ccccc3Sc3ccccc32)nc2ccccc2c1=O	3.8%	28.2µM*	1.6	25.1µM*	-21.3%	10µM*
O=C(NCC(c1ccco1)N1CCOCC1)c1cc(=O)c2cc(Br)ccc2o1 (configuration not stated)	x	x	-30.9*	x	x	x
CN(C)CCCNc1nc2cc(-c3ccccc3)sc2c(=O)n1C	x	-1.6%	-4.3	i	-3.0%	-19.2%
O=C1C[C@H]2C=CCc3cccc(c32)CN1Cc1cccc(F)c1	x	x	x	x	-19.2%	-17.4%
CCN(CC)CCn1c(-c2ccccc2)csc1=Nc1ccccc1	-3.4%	u	-15.7	x	12.6µM*	-28.3%
c1ccc(-c2noc(-c3ccncc3)n2)nc1	-0.8%	-31.8%	-2.2	i	12.7%	10µM*
COc1ccc(Nc2nc3ccccc3nc2C)cc1	-0.7%	2.4%	2.7	i	-10.2%	-3.7%
Cc1cc(C)c(S(=O)(=O)/N=C2/C=C(SCC(=O)O)C(=O)c3ccccc32)cc1C	13.1%	u	52.6	u	u	-105.3%
NS(=O)(=O)c1ccc(CCNc2nc3c(-c4cccc(F)c4)nnn3c3ccc(Cl)cc23)cc1	-1.6%	0.1%	-1.8	i	u	8.91µM*
Cc1ccc2c(c1)N(C)/C(=C/c1cccc[n+]1C)S2	-1.3%	u	-7.0	i	-2.0%	11.2µM*
CCc1c(C)sc(NC(=O)C2CC3CCC2C3)c1C#N (configuration not stated)	x	x	-2.7	x	x	x
O=C(NNC(=O)c1ccc(Cl)c([N+](=O)[O-])c1)c1ccncc1	4.0%	-28.6%	-15.1	i	-13.8%	22.6%
NC(=O)c1cc(C(=O)c2cccc(Cl)c2Cl)c[nH]1	-1.8%	3.6%	-12.0	i	-1.8%	-18.9%
Cc1ccc(-c2nnc(Nc3ccc(CC(N)=O)cc3)c3ccccc23)cc1S(N)(=O)=O	-10.4%	-0.6%	-8.8	i	u	-33.4%
O=C(c1nc2nc(-c3ccco3)cc(C(F)(F)F)n2n1)N1CCC2(CC1)OCCO2	x	x	-7.3	x	x	x
C=CC[C@H](CC(=O)N(CCO)Cc1ccccc1)C(=O)N[C@@H](COC(=O)[C@@H](CC=C)Cc1ccc(F)cc1)Cc1c[nH]c2ccccc12	7.9%	-22.9%	0.9	28.2µM*	u	-49.0%
O=C(NCC(=O)N(c1cccnc1)C(C(=O)NC1CCCC1)c1ccccc1)c1ccco1 (configuration not stated)	-14.2%	0.3%	-8.5	i	3.3%	-0.5%
COc1cccc(-c2sc3ccccc3c2-c2ccc(OCCN3CCCC3)cc2)c1	-3.7%	28.2µM*	-2.2	u	u	20µM*
O=C(CN1C(=O)c2ccccc2S1(=O)=O)Nc1ncc([N+](=O)[O-])s1	0.7%	-1.6%	-8.0	i	u	-10.7%
Cc1ccc(C(=O)Nc2cccc(C(=O)O)c2)cc1S(=O)(=O)N1CCOCC1	6.3%	u	-8.0	i	-15.4%	-10.0%
CC1=C(C(=O)N(C)C)CC(CC(=O)NCc2cccs2)C(=O)N1Cc1ccccc1 (configuration not stated)	17.7%	1.4%	0.1	i	-5.8%	-4.5%
SMILES	IDH1 R132H inh	ATXN2 expr inh	LDHA block	ATXN viability	TGFb SMAD3 inh	HepG2 viability
CC(=O)c1c(C)[nH]c2ccccc12	x	x	9.7	x	x	x
CCOc1ccc(C(=O)Nc2ccccc2N2CCOCC2)cc1	1.8%	-34.7%	0.0	i	9.4%	-4.9%
O=C(O)c1ccc(NC2=C/C(=N/S(=O)(=O)c3cccs3)c3ccccc3C2=O)cc1	18.7%	x	23.3	x	14.1µM*	-107.7%
c1cc2cc(CNc3nc(NCC4CC4)nc4ccsc34)ccc2o1	x	u	-2.1	x	u	-99.7%
CN(C)c1ccc(/C=C2/C[N+](C)(C)C/C(=C/c3ccc(N(C)C)cc3)C2=O)cc1	14.3%	-12.2%	9.1	13.4µM*	0.1%	12.6µM*
COc1ccc(OC)c(CCNC(=O)c2cnn(-c3ccccc3Cl)c2C2CCN(C(=O)OC(C)(C)C)CC2)c1	-2.2%	x	1.0	x	10µM*	-18.4%
Cc1ccc(NC(=O)C2CCN(C(=O)c3cnn(-c4ccccc4)c3-n3cccc3)CC2)cc1	9.7%	-17.4%	-0.7	i	11.2µM*	-7.8%
O=S(=O)(c1ccc2c(c1)OCCO2)N1CCC(c2nc3ccc(Cl)cc3[nH]2)CC1	3.3%	15.8µM*	-8.0	u	u	-50.4%
O=C(NCCCN1CCOCC1)/C(=C/c1ccc(-c2cccc([N+](=O)[O-])c2)o1)NC(=O)c1ccccc1	0.8%	x	-4.3	u	-2.2%	-33.2%
C=CC(=O)Oc1ccc(N2Cc3ccccc3C2=O)cc1	-5.2%	x	-10.8	31.6µM*	u	-41.9%
Cc1ccc(S(=O)(=O)N2CCN(c3nc4ccccc4nc3-n3nc(C)cc3C)CC2)cc1	3.3%	-4.3%	2.7	i	-16.5%	-1.3%
Cc1ccc(-n2c(SCC(=O)Nc3cccc(Cl)c3)nc3n[nH]c(C)c3c2=N)cc1	-24.4%	x	-0.1	x	1.78µM*	12.6µM*
Cc1ncc(CO)c2c1Oc1nc(-c3ccccc3)nc(SCC(=O)N3CCCCC3)c1C2	-21.3%	-38.6%	-3.9	14.1µM*	-8.4%	-12.3%
Cc1cccc(-c2nnc(SCCC(=O)O)o2)c1	-9.1%	1.41µM*	-4.7	i	-4.7%	-6.2%
O=C(O)c1ccc(N/N=C/c2ccnc3ccccc23)cc1	19.2%	0.4%	-36.6*	i	8.9%	-1.1%
O=C(Cn1nc(-c2ccc(Cl)cc2)c2ccccc2c1=O)Nc1cccc(C(F)(F)F)c1	-2.1%	-30.5%	-4.9	u	11.2µM*	-31.1%
Cc1ccc(O)c(C(=O)c2cnn(-c3ccc(S(=O)(=O)N4CCOCC4)cc3[N+](=O)[O-])c2)c1	5.3%	0.0%	-1.4	i	u	8.1%
CN(C)CCCN=c1c2ccccc2n(C)c2[nH]c(=O)n(C)c(=O)c12	x	17.2µM*	x	x	x	x
COc1cccc(-c2sc3ccc(OC)cc3c2-c2ccc(OCCN3CCCC3)cc2)c1	-4.5%	u	1.2	u	u	-106.9%
Cc1ccc2c(Br)cc(Br)c(O)c2n1	x	6.31µM*	x	u	x	x
